From PubChem
Rows were chosen to be rich in hits. Some 27% of all compounds tested hit in one or more screens of this group.
CYP2C19 inh = inhibitors of human CYP2C19; P33261; CYP2C19 Supersomes, luciferin-H EGE luminescence, 30 min; inhibition, % at 5 µM; actives 21% (n = 96,000);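 active = CYP2C19 inhibition above a set limit at 5 µM in the primary screen, cut at about 50% in these data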;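 note: plate controls were negative control wells for no effect and 2.5 mM tranylcypromine positive control for full effect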
sEH inhibitor = inhibitors of human soluble epoxide hydrolase. P34913. recombinant human sEH enzymatic activity assay. inhibition, % at 2 µM. actives 0.34% (n = 91,000); in the data active = inhibition above about 80%
CYP2C9 activ = activators of human CYP2C9; actives 1.4% (n = 96,000); recombinant CYP2C9, luciferin-H conversion, luminescence; hits give high values; factor 1 = untreated enzyme, 0 = blocked; P11712; activation factor at 5 µM;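 active = activation factor of 2 or more for CYP2C9 at a 5 µM dose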;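 note: 0 = sulfaphenazole-blocked wells and 1 = vehicle-only wells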
Target sequence (P11712 whole entry, looked up): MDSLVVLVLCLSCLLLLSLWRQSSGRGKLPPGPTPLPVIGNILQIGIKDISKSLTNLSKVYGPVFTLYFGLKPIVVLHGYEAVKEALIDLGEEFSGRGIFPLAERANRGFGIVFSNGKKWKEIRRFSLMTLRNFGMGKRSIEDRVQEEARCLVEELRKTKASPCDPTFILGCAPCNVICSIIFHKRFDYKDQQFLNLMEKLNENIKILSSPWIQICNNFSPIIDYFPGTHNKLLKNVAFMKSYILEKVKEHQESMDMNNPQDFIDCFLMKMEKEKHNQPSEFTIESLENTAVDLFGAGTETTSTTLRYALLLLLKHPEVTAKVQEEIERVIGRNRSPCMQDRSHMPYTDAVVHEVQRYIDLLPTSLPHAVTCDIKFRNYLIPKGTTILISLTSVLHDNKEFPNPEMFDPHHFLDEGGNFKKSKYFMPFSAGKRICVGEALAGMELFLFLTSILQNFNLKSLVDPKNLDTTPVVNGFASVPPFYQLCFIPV
CYP2C9 inh = human CYP2C9 inhibition; P11712; CYP2C9 Supersomes, luciferin-H conversion, luminescence; inhibition, % at 5 µM; actives 20% (n = 96,000); AID 777;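 active = blocking of liver enzyme CYP2C9 beyond about 50% at 5 µM, limit read from the data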
sEH act = increases human soluble epoxide hydrolase activity | purified human sEH enzymatic activity, activator screen | activation, % at 2 µM | actives 0.04% (n = 91,000) | AID 717; in the data active = activation above about 37%
CYP2C19 activ = increases human CYP2C19 enzyme activity; P33261; recombinant CYP2C19, luciferin-H EGE luminescence; hits give high values; 0 = fully inhibited enzyme, 1 = untreated enzyme; 96,000 tested, under 10 active; activation factor at 5 µM;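 active = activation factor of at least 2 at 5 µM in the primary screen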;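 note: 0 = wells with 2.5 mM tranylcypromine and 1 = vehicle-only wells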
The depositor's hits bear a star; nt = not tested or not shown.

SMILES	CYP2C19 inh	sEH inhibitor	CYP2C9 activ	CYP2C9 inh	sEH act	CYP2C19 activ
CCOC(=O)c1sc(N(Cc2ccccc2)C(=O)CSc2ncn[nH]2)nc1C	4.9	-2.0	0.2	78.8*	0.2	1
CCOC(=O)c1[nH]c(C)c(C(=O)N2CCN(c3ccccc3)CC2)c1C	34.6	nt	0.5	54.6*	nt	0.7
Cc1ccccc1NC(=O)NCCN1C(=O)C2C3C=CC(C3)C2C1=O (stereo not given)	50.2*	14.6	1	4.6	-14.8	0.5
CN(C)c1nc(Oc2ccc(=O)[nH]n2)nc(N2CCCCC2)n1	9.0	-6.3	0.8	18.6	8.7	0.9
COc1ccc(NC(=O)Cn2cccc2)cc1Cl	27.8	-5.4	1	1.5	6.0	0.7
CCCOC(=O)NC(CC)COC(=O)Nc1cccc(C)c1C (stereo not given)	71.6*	-10.2	0.8	16.1	12.5	0.3
O=C(Nc1cccc(-c2nnn(CC(=O)N3CCc4ccccc4C3)n2)c1)C1CCC1	83.7*	-5.5	0.5	46.8	4.5	0.2
CC(=O)Nc1cccc(NC(=O)C2CCCN2C(=O)Nc2ccccc2C)c1 (stereo not given)	5.6	0.8	0.9	9.4	-0.5	0.9
COC(=O)c1ccc(CNC(=O)CSc2nnc(COc3ccccc3)n2C)o1	10.0	1.1	0.9	14.9	2.8	0.9
COc1cc(/C=C(/C#N)c2ccccc2)ccc1Oc1ccc([N+](=O)[O-])cn1	32.5	nt	0.4	58.9*	nt	0.7
CC(=O)Nc1ccc(N2C(C(C)=O)=NN(c3ccccc3)C2c2cccs2)cc1 (stereo not given)	47.0	-3.9	0.6	44.4	5.1	0.5
Cc1ccc(N(Cc2ccc(C(=O)NC3CCCCC3)cc2)S(C)(=O)=O)cc1C	6.5	30.7	0.9	7.6	-31.9	0.9
COc1ccccc1-c1cc2nc(C)c(CCC(=O)NC(C)CCc3ccco3)c(C)n2n1 (stereo not given)	90.0*	5.5	0.1	89.0*	-7.9	0.1
CN(c1cccc(NC(=O)CSc2ccc(Cl)cc2)c1)S(C)(=O)=O	25.3	3.2	0.6	45.0	-1.3	0.7
CCOC(=O)c1sc(NC(=O)CSc2n[nH]c(-c3ccccc3)n2)c(C#N)c1C	19.3	nt	0.3	72.1*	nt	0.8
O=C(COC(=O)c1cc(S(=O)(=O)N2CCOCC2)ccc1O)NCC1CCCO1 (stereo not given)	4.7	0.4	0.9	8.0	-0.1	1
CCC1(C)Cc2ccccc2-c2nc(NCCO)[nH]c(=O)c21 (stereo not given)	55.7*	-3.0	0.3	69.3*	4.4	0.4
CCOc1ccc(OCC)c(-c2c(=O)n(OCc3ccccc3Br)c3ccccc3[n+]2[O-])c1	74.3*	2.0	0.6	38.2	-1.6	0.3
Cc1ccc(SCc2nc(-c3ccccc3)no2)cc1	85.6*	3.1	0.5	51.2*	-0.5	0.1
Cc1ccc(C(=O)N/C(=C\c2cccs2)C(=O)NCc2ccncc2)cc1	9.0	3.0	1	-0.1	-1.0	0.9
O=C(Nc1nc2ccccc2s1)C1CCCN1S(=O)(=O)c1ccc(Cl)cc1 (stereo not given)	95.6*	2.3	0	97.2*	-4.4	0
Clc1ccc(Cn2cccc2C2=NCCO2)cc1	66.9*	nt	0.7	34.8	nt	0.3
CCOc1cc(C)ccc1OCc1nnc(SCC(=O)c2cccc([N+](=O)[O-])c2)n1C	-6.5	0.0	1.6	-57.1	2.4	1.1
CCOc1cc(C2NC(=O)N(C)C(C)=C2C(=O)OC)cc(Br)c1O (stereo not given)	48.3	-11.6	0.1	85.5*	11.5	0.5
O=C(c1cccc(S(=O)(=O)NCc2ccccc2)c1)N1CCN(Cc2ccccc2)CC1	64.8*	-4.2	0.7	30.2	7.5	0.4
SMILES	CYP2C19 inh	sEH inhibitor	CYP2C9 activ	CYP2C9 inh	sEH act	CYP2C19 activ
COc1ccc(C(=O)CC(c2ccccc2)C2C(=O)CCCC2=O)cc1 (stereo not given)	68.7*	-1.6	0.1	93.1*	4.8	0.3
O=C1CSC(c2ccc3c(c2)OCO3)N1c1ccc(Oc2ccccc2)cc1 (stereo not given)	30.8	2.2	0.4	59.6*	0.6	0.7
COc1ccc(Cc2nnc(-c3ccc(F)cc3)o2)cc1OC	37.6	9.3	1	0.3	-7.8	0.6
COc1ccc2[nH]c3nc(SC(C)C)nnc3c2c1	7.9	-9.4	0.8	23.5	11.7	0.9
CCC(NS(=O)(=O)c1ccc(OC)cc1)C(=O)NCCC1=CCCCC1 (stereo not given)	31.1	0.9	0.7	33.8	-3.1	0.7
CCCNC(=O)c1cccc(Cn2nc(C)c(Br)c2C)c1	85.2*	9.8	0.4	63.2*	-10.3	0.1
CCn1cc(C(=O)NCCCN2CCC(C)CC2)c(=O)c2cc(S(=O)(=O)N3CCCC3)ccc21	-4.9	nt	0.9	14.3	nt	1
Fc1ccc(Cn2c(SCc3ccc(F)c(F)c3)nnc2C(F)(F)F)cc1	67.4*	10.2	0.4	56.7*	-8.0	0.3
CC12CCC(C(=O)N3CCc4ccccc43)(CC1=O)C2(C)C (stereo not given)	44.5	4.1	0.4	58.2*	-4.7	0.6
